S2 tox: cell viability loss in ATXN counter-screen; hit rate 0.49% among 400,000; S2 cells (HEK-293 line with an ATXN2-luciferase reporter) viability, CellTiter-Fluor protease fluorescence, 24 h; AID 651635; Potency, µM (doses to about 56.7 µM), most hits filed as cytotoxic; note: nearly all actives have a fitted effect of over 40% in size
HepG2 tox: HepG2 cytotoxicity, counter-screen for TGF-b inhibitors; HepG2 CAGA-GFP viability, ATP luminescence, 18 h; Potency, µM (series often up to 46.1 µM), for the others: at the highest dose activity change, negative = cytotoxicity, actives largely listed as cytotoxic; hit rate 0.76% among 410,000; AID 588856
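CellTiter-Glo luminescence gave cytotoxicity after 18 hours at 37 degrees C. The cells were HepG2 CAGA-GFP in 1% FBS DMEM, stimulated with 500 pg/mL TGF-beta after compound addition. %Activity was normalised to no-cell wells (complete cell-killing) and DMSO (no toxicity), and curves were fitted and classified.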
ATXN2 expr inh: ATXN2 expression inhibition; hit rate 0.72% among 360,000; HEK-293 ATXN2-luciferase reporter, luminescence, 24 h; Potency, µM (top dose mostly 57 µM), inactives show at the highest dose activity change, negative = inhibition, hits mostly inhibitors; note: % is set by controls: 0 for no effect and ±100 for the full control effect; nearly all actives have a fitted effect of over 55% in size
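ATXN2-luciferase reporter cells (luciferase flanked by upstream and downstream ATXN2 gene portions) were treated 24 h at 37 °C with compounds at up to 57 uM. SteadyGlo luminescence gave expression; GF-AFC fluorescence gave viability.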
TGFb inhibitor: blocks TGF-b signaling; HepG2 CAGA-GFP TGF-b/SMAD3 reporter, GFP fluorescence, 18 h; TGF-beta stimulated, 500 pg/mL final; Potency, µM (highest dose often 46.1 µM), without a hit: top-dose activity, negative = inhibition, actives largely listed as inhibitors; hit rate 1.2% among 410,000; note: % is set by controls: 0 for no effect and ±100 for the full control effect; nearly all actives have a fitted effect of over 65% in size
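TGF-beta reporter screen: HEPG2 CAGA-GFP, 1% FBS, 500 pg/mL TGF-beta final, 18 h; per-cell GFP summed per well; curves fitted and categorized by class.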
TDP1 cell noCPT: qHTS for Inhibitors of human tyrosyl-DNA phosphodiesterase 1 (TDP1): qHTS in cells in absence of CPT; DT40 Tdp1-/- hTDP1 cells, no CPT, ATP luminescence, 48 h; Potency, µM (series often up to 46.2 µM), for the others: at the highest dose activity change, negative = growth inhibition, hits mostly inhibitors; hit rate 15% among 420,000; note: % is set by controls: 0 for no effect and ±100 for the full control effect; nearly all actives have a fitted effect of over 55% in size
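Cells were dispensed at 400 per well, compounds added by pin tool, plates incubated ≥48 hr at 37 °C, then CellTiter-Glo added for 30 min at room temperature before luminescence reading. Line: DT40 Tdp1-/- complemented with hTDP1; camptothecin omitted.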
DT40 TDP1 CPT: DT40-hTDP1 cell growth loss with CPT; hit rate 12% among 420,000; Potency, µM (top dose mostly 46.2 µM), inactives show at the highest dose activity change, negative = growth inhibition, most hits filed as inhibitors; chicken DT40 Tdp1-/-;hTDP1 cells + 20 nM CPT, ATP luminescence, 48 h; note: % is set by controls: 0 for no effect and ±100 for the full control effect; nearly all actives have a fitted effect of over 55% in size
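Cell growth measured by CellTiter-Glo luminescence after a minimum 48 h, 37 C compound exposure with 20 nM CPT in Tdp1-knockout DT40 cells stably expressing hTDP1, seeded 400/well; qHTS titration format.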
Numbers without * were called inactive; i = inactive; ? = inconclusive; nt = not tested or not shown; [ ] = dose if it differs, or a comment. In the library only some 17% were active in any assay of this set; here they are far more common. Calls come from the whole dose curve; as a rule, active = well fitted curve in the direction sought with a large enough effect; inconclusive = small, poorly fitted or top-dose-only effect, or another doubt; inactive = no such curve, though single readings can be large; an effect the other way counts as inactive or inconclusive. Potency is the fitted concentration of half-maximal effect.

SMILES	S2 tox	HepG2 tox	ATXN2 expr inh	TGFb inhibitor	TDP1 cell noCPT	DT40 TDP1 CPT
CCC(C(=O)NC(N)=O)c1ccccc1 (stereo not given)	nt	nt	nt	nt	14%	13%
Cc1ccc(-c2cc(C(F)(F)F)n3nc(C(=O)Nc4ccc(Cl)c(C(F)(F)F)c4)cc3n2)cc1	i	-3%	-1%	0%	0%	-8%
CCOc1ccccc1N(C)C(=O)C1CCCN(c2ncnc3onc(-c4ccc(F)cc4)c23)C1 (stereo not given)	i	-24%	0%	-15%	8.2µM*	12µM*
COc1cc(-c2nnc(SCc3c(F)cccc3Cl)o2)cc(OC)c1OC	i	-7%	36%	19%	26µM*	?
O=S(=O)(NCCc1cn2ccsc2n1)c1ccc(Cl)cc1	nt	-16%	nt	-17%	-15%	-17%
O=C(NC(=S)N1CCN(c2nc(-c3ccccc3)cs2)CC1)c1cncc(Br)c1	?	-47%	?	?	?	10µM*
CC(=O)c1c(C)[nH]c(C(=O)Nc2cccc(S(=O)(=O)N(C)C)c2)c1C	i	-5%	77%	3%	?	?
CCc1ccccc1NC(=O)CN1CCN(CC(=O)Nc2ccc3c(c2)OC2(CCCCC2)O3)CC1	i	-3%	-29%	-15%	4.1µM*	18µM*
O=C(Nc1cccc(/C=C/c2nc3ccccc3c(=O)[nH]2)c1)c1ccccc1Cl	?	-7%	-16%	-8%	15µM*	16µM*
COc1oc(C(=O)NC2CCCCC2)c(-c2ccc(Cl)cc2)c1S(=O)(=O)c1ccccc1	?	-2%	?	0%	21µM*	?
COc1cc2c(cc1NC(=O)CSc1nc3cc(Cl)ccc3s1)oc1ccccc12	?	0%	-29%	2%	12µM*	?
COc1ccccc1S(=O)(=O)Cc1ccc(C(=O)NCc2ccc(Cl)cc2)o1	?	-21%	-13%	-28%	18µM*	?
Nc1ccnc2c1ncn2[C@@H]1O[C@H](CO)[C@@H](O)[C@H]1O	nt	nt	nt	nt	4.6µM*	12µM*
COc1ccc(CNS(=O)(=O)c2ccc(Br)s2)cc1	i	-3%	7%	23%	?	3%
O=C(NCCc1ccccc1Cl)C1CC(=O)N(C2CCCCC2)C1 (stereo not given)	i	-6%	5%	-8%	-13%	9%
COc1ccc(C)cc1NC(=O)NC(C)c1c(-n2cccc2)sc(C)c1C (stereo not given)	nt	-25%	nt	nt	?	?
COc1ccc(-c2coc3cc(OC(C)=O)cc(OC(C)=O)c3c2=O)cc1	nt	nt	nt	nt	10%	9%
Cc1ccc2c(c1)C(SCC(=O)NCCc1ccccc1)CC1(CCCC1)O2 (stereo not given)	?	0%	-30%	1%	?	?
COc1cccc(OCc2cc(C(=O)N3CCC(C(O)C(C)C)CC3)no2)c1 (stereo not given)	i	4%	0%	1%	?	?
CCCCCCCCN1C(=O)[C@H](CC(=O)NCCCOCCCC)C[C@@]2(C(=O)OCC)CCCC=C12	?	nt	-8%	nt	16µM*	13µM*
CCN(C(=O)CCc1nc(-c2ccc(C)cc2)no1)c1cccc(C(F)(F)F)c1	i	-11%	0%	?	?	?
CC1(Cc2cc(Cl)ccc2C(F)(F)F)C(=O)Nc2ccc(OC(F)(F)F)cc21 (stereo not given)	?	-101%	?	?	13µM*	23µM*
Cc1ccc2cccc(OCC(=O)Nc3cccc(S(=O)(=O)N4CCCC4)c3)c2n1	i	-16%	-26%	?	16µM*	21µM*
C/C(=N\NC(=O)c1cccc(N/N=C(\C)c2ccncc2)c1)c1ccncc1	i	-22%	2%	1%	?	21µM*
Nc1nc(NCc2ccco2)nc(N2CCCCCC2)c1[N+](=O)[O-]	i	-13%	-19%	?	16µM*	21µM*
SMILES	S2 tox	HepG2 tox	ATXN2 expr inh	TGFb inhibitor	TDP1 cell noCPT	DT40 TDP1 CPT
Cc1c(C(=O)Nc2ccc(F)cc2F)nnn1-c1ccccc1Br	?	-27%	15%	-14%	13µM*	10µM*
CCC(=O)N[C@@H]1c2ccccc2C2(CCN(Cc3[nH]c4c(Cl)cccc4c3C)CC2)[C@H]1OC	?	nt	nt	nt	-26%	-14%
O=[N+]([O-])c1cccc(CSc2nnc(Cc3ccccc3)n2-c2ccc(F)cc2)c1	i	-12%	-16%	?	?	18µM*
CCOc1ccccc1NC(=O)c1c(NCc2ccc(C)o2)sc2c1CCCCC2	?	-33%	-23%	?	2.9µM*	4.6µM*
Cc1ccn2c(NC(=O)c3cccc(Cl)c3)c(-c3ccccc3)nc2c1	?	-16%	6%	?	23µM*	?
C[C@@]12CCC[C@H](O1)[C@@H]([C@H](O)c1ccccc1)O2	i	1%	1%	-6%	-3%	-11%
CC(=O)NC(=S)Nc1ccc(NC(=O)COc2ccc(C(C)C)cc2)cc1	i	4%	-24%[11.3 µM]	?	-22%	-4%
CCc1ccc(C(=O)c2cnc3ccc(OC)cc3c2N2CCN(CC)CC2)cc1	i	-5%	0%	-1%	?	?
Cc1noc(C)c1S(=O)(=O)NCCc1csc2nc(-c3ccc(F)cc3)nn12	nt	-24%	nt	-26%	23µM*	18µM*
Cc1cccc(N=Nc2cnc(N)s2)c1	i	-16%	55%	-11%	?	?
COCCn1c(SCC(=O)NCc2ccc3c(c2)OCO3)nc2ccccc2c1=O	i	-13%	-17%	-6%	-26%	-15%
COc1ccccc1CNC(=O)c1ccc(CSc2nc3ccncc3n2Cc2cccc(F)c2)cc1	i	-23%	-5%	?	18µM*	?
CCOC(=O)[C@H]1[C@H]2COc3ccc(Br)cc3[C@H]2N2C(=O)CN(Cc3ccc(Cl)cc3)C(=O)[C@@]12C	i	-12%	-25%	?	23µM*	?
CN(C(=O)CSc1nc2ccccc2c(=O)n1-c1ccc(F)cc1F)C1CCS(=O)(=O)C1 (stereo not given)	?	2%	3%	-20%	-6%	3%
CCOc1ccc(Nc2nc(C)c(NC(=O)c3ccc(C)cc3)c(Nc3ccc(OCC)cc3)n2)cc1	?	-16%	0%	?	2.6µM*	1.3µM*
COc1cccc(-n2c(=O)c3c(C)c(C)sc3n(CC(=O)Nc3ccccc3OC)c2=O)c1	?	-2%	3%	-1%	5%	-10%
COc1ccc(OC)c(S(=O)(=O)NCC(c2cccs2)S(=O)(=O)c2ccc(F)cc2)c1 (stereo not given)	nt	-26%	nt	?	?	?
O=C(Nc1ccccc1)c1nc[nH]c1C(=O)NCCNC(=O)c1[nH]cnc1C(=O)Nc1ccccc1	?	-27%	-25%	1%	18µM*	13µM*
Cc1ccc2c(c1Br)/C(=N/N1C(=O)c3ccccc3C1=O)C(=O)N2	i	-19%	-29%	?	23µM*	21µM*
